Reference: PubChem BioAssay (NCI)
The panel holds about 83,000 compounds, 20% with a hit somewhere; the sample as a whole holds those more often.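 For each line, cells grew in 96-well plates with the test compound present at a single concentration for 48 hours.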 Activity calls are given as the source filed them. Rule for the calls: active = growth percent below 10; inactive = the rest.

What was measured:
Experiment in all cases: NCI-60 one-dose screen, 48 h (100 = growth as untreated, 0 = no growth, -100 = all killed)
Conditions in all cases: 10 µM unless noted
SR leukemia = tested on: SR leukemia
RPMI-8226 leukemia = tested on: RPMI-8226 leukemia
OVCAR-8 ovarian = tested on: OVCAR-8 ovarian
OVCAR-5 ovarian = tested on: OVCAR-5 ovarian
OVCAR-4 ovarian = tested on: OVCAR-4 ovarian
SK-OV-3 ovarian = tested on: SK-OV-3 ovarian
IGROV1 ovarian = tested on: IGROV1 ovarian
OVCAR-3 ovarian = tested on: OVCAR-3 ovarian
HS 578T breast = tested on: HS 578T breast
NCI/ADR-RES ovarian = tested on: NCI/ADR-RES ovarian
T-47D breast = tested on: T-47D breast
BT-549 breast = tested on: BT-549 breast
MDA-MB-435 melanoma = tested on: MDA-MB-435 melanoma
SW-620 colon = tested on: SW-620 colon
MCF7 breast = tested on: MCF7 breast
HCT-116 colon = tested on: HCT-116 colon
HCC-2998 colon = tested on: HCC-2998 colon
KM12 colon = tested on: KM12 colon

Measured: growth

O=C(Oc1ccc2c(c1)sc1nc(-c3ccccc3)[nH]c(=O)c12)C(F)(F)F
inactive: SR leukemia 18.9% | RPMI-8226 leukemia 24.1% | OVCAR-8 ovarian 40.8% | OVCAR-5 ovarian 73.4% | OVCAR-4 ovarian 51.4% | SK-OV-3 ovarian 50.2% | IGROV1 ovarian 32.9% | HS 578T breast 18.8% | T-47D breast 32.3% | BT-549 breast 44.3% | SW-620 colon 18.4% | MCF7 breast 17.1% | HCT-116 colon 19.8% | HCC-2998 colon 31.2% | KM12 colon 11.2%
active: OVCAR-3 ovarian 9.6% | NCI/ADR-RES ovarian 7.5% | MDA-MB-435 melanoma -55.4%

Cc1nn(-c2ccc([N+](=O)[O-])cc2)c2ncnc(N/N=C/c3ccccc3O)c12
inactive: OVCAR-8 ovarian 14.5% | OVCAR-5 ovarian 55.8% | OVCAR-4 ovarian 16.5% | OVCAR-3 ovarian 27.3% | HS 578T breast 44% | T-47D breast 11.6% | BT-549 breast 30.6% | MDA-MB-435 melanoma 26.5% | SW-620 colon 25.1% | MCF7 breast 11.9% | HCT-116 colon 18.1% | HCC-2998 colon 40.4% | KM12 colon 22.3%
active: SR leukemia 4.55% | RPMI-8226 leukemia 1.23% | SK-OV-3 ovarian 3.11% | IGROV1 ovarian 9.22% | NCI/ADR-RES ovarian 6.28%

COc1cc(/C=C/c2cc(/C=C/c3ccc(O)c(OC)c3)n(C(=O)Nc3ccc(Cl)cc3)n2)ccc1O
inactive: OVCAR-5 ovarian 10.9% | OVCAR-4 ovarian 13.3% | NCI/ADR-RES ovarian 17.5% | T-47D breast 18.5%
active: SR leukemia 1.52% | RPMI-8226 leukemia 2.91% | OVCAR-8 ovarian -19.8% | SK-OV-3 ovarian -0.374% | IGROV1 ovarian 9.93% | OVCAR-3 ovarian -11% | HS 578T breast 8.23% | BT-549 breast -14.4% | MDA-MB-435 melanoma 2.46% | SW-620 colon 9.56% | MCF7 breast 5.36% | HCT-116 colon 4.61% | HCC-2998 colon 4.55% | KM12 colon 3.53%

O=Nc1ccc(NC(=O)Nc2ccc([N+](=O)[O-])cc2)cc1
inactive: SR leukemia 81.1% | RPMI-8226 leukemia 44.1% | OVCAR-8 ovarian 91.5% | OVCAR-5 ovarian 122% | OVCAR-4 ovarian 87.1% | SK-OV-3 ovarian 102% | IGROV1 ovarian 99.5% | OVCAR-3 ovarian 98.4% | HS 578T breast 91.6% | NCI/ADR-RES ovarian 91.6% | T-47D breast 78.9% | BT-549 breast 98.3% | MDA-MB-435 melanoma 96.5% | SW-620 colon 97.4% | MCF7 breast 94% | HCT-116 colon 86.5% | HCC-2998 colon 104% | KM12 colon 90.7%

O=S(=O)(Nc1cc(F)cc(F)c1)c1ccc(-c2cnc(C3CC3)o2)cc1
inactive: SR leukemia 16.2% | RPMI-8226 leukemia 26.5% | OVCAR-8 ovarian 49.6% | OVCAR-5 ovarian 71% | OVCAR-4 ovarian 67.8% | SK-OV-3 ovarian 60.2% | IGROV1 ovarian 34.3% | HS 578T breast 14.4% | NCI/ADR-RES ovarian 26.4% | T-47D breast 29.8% | BT-549 breast 36.1% | SW-620 colon 17.2% | MCF7 breast 14.3% | HCT-116 colon 19.1% | HCC-2998 colon 67.3% | KM12 colon 19.2%
active: OVCAR-3 ovarian 2.74% | MDA-MB-435 melanoma -23.6%

Nc1[nH]nc2nc(-c3ccccc3)n3c4ccccc4nc3c12
inactive: SR leukemia 92.2% | RPMI-8226 leukemia 101% | OVCAR-8 ovarian 98.8% | OVCAR-5 ovarian 106% | OVCAR-4 ovarian 101% | SK-OV-3 ovarian 93% | IGROV1 ovarian 77.9% | OVCAR-3 ovarian 106% | HS 578T breast 106% | NCI/ADR-RES ovarian 104% | T-47D breast 90.1% | BT-549 breast 105% | MDA-MB-435 melanoma 98.7% | SW-620 colon 95.8% | MCF7 breast 92.7% | HCT-116 colon 99.4% | HCC-2998 colon 110% | KM12 colon 104%

COc1c2c(cc3c1C(=O)N[C@@H]1[C@@H](O)[C@@H](O)[C@H](O)C[C@@H]31)OCCO2
inactive: SR leukemia 92.1% | RPMI-8226 leukemia 102% | OVCAR-8 ovarian 100% | OVCAR-5 ovarian 105% | OVCAR-4 ovarian 105% | SK-OV-3 ovarian 98.6% | IGROV1 ovarian 109% | OVCAR-3 ovarian 104% | HS 578T breast 96.2% | NCI/ADR-RES ovarian 113% | T-47D breast 84.9% | BT-549 breast 99.5% | MDA-MB-435 melanoma 108% | SW-620 colon 104% | MCF7 breast 93.9% | HCT-116 colon 102% | HCC-2998 colon 106% | KM12 colon 99.1%

CN(C)c1ccc(/C=N\NC(=O)c2ccc3nc(-c4ccc(Cl)cc4)[nH]c3c2)cc1
inactive: SR leukemia 20.7% | RPMI-8226 leukemia 67.4% | OVCAR-8 ovarian 51.3% | OVCAR-5 ovarian 89.2% | OVCAR-4 ovarian 36.4% | SK-OV-3 ovarian 98.3% | IGROV1 ovarian 40.2% | OVCAR-3 ovarian 70.7% | HS 578T breast 70% | NCI/ADR-RES ovarian 77% | T-47D breast 59.4% | BT-549 breast 106% | MDA-MB-435 melanoma 93.9% | SW-620 colon 46.3% | MCF7 breast 17.4% | HCT-116 colon 48.6% | HCC-2998 colon 79% | KM12 colon 64.9%

CC(C)n1c2ccc(Br)cc2c2c3c(c4c5ccccc5ccc4c21)C(=O)NC3=O
inactive: SR leukemia 61.6% | RPMI-8226 leukemia 91.6% | OVCAR-8 ovarian 100% | OVCAR-5 ovarian 87.7% | OVCAR-4 ovarian 94.2% | SK-OV-3 ovarian 105% | IGROV1 ovarian 84.8% | OVCAR-3 ovarian 94.2% | HS 578T breast 108% | NCI/ADR-RES ovarian 93.2% | T-47D breast 63.3% | BT-549 breast 95.9% | MDA-MB-435 melanoma 92.4% | SW-620 colon 101% | MCF7 breast 86.2% | HCT-116 colon 85.2% | HCC-2998 colon 103% | KM12 colon 52.7%

c1cc(OCCN2CCCCC2)ccc1CNc1ccc2nc(CCC3CCCCC3)[nH]c2c1
inactive: SR leukemia 12.5% | OVCAR-8 ovarian 36.6% | OVCAR-5 ovarian 60.2% | OVCAR-4 ovarian 49.5% | SK-OV-3 ovarian 86.1% | IGROV1 ovarian 42.3% | OVCAR-3 ovarian 48.4% | HS 578T breast 45.8% | NCI/ADR-RES ovarian 63.8% | BT-549 breast 73.6% | HCT-116 colon 12.9% | KM12 colon 43%
active: RPMI-8226 leukemia -22.5% | T-47D breast -29.6% | MDA-MB-435 melanoma -54.2% | SW-620 colon 2.97% | MCF7 breast -3.08% | HCC-2998 colon -13.5%

Cc1nc2sc(C(=O)Nc3cccc(Cl)c3C)c(N)c2cc1C(=O)/C=C/c1ccccc1
active: RPMI-8226 leukemia -37.2% | OVCAR-8 ovarian -12.5% | OVCAR-5 ovarian 8.98% | IGROV1 ovarian -11.8% | OVCAR-3 ovarian -76.6% | HS 578T breast 6.35% | NCI/ADR-RES ovarian -4.7% | BT-549 breast -35.7% | MDA-MB-435 melanoma -26.3% | SW-620 colon -21.8% | MCF7 breast 3% | HCT-116 colon -35.6% | HCC-2998 colon -83.2% | KM12 colon -16.7%
inactive: SR leukemia 14.2% | OVCAR-4 ovarian 35.5% | SK-OV-3 ovarian 28.8% | T-47D breast 21.2%

Cc1[nH]n(-c2cccc(Cl)c2)c(=O)c1/C=C1\C=c2ccccc2=CC1=O
active: OVCAR-4 ovarian -62.5% | T-47D breast -7.69% | MCF7 breast 8.67% | HCT-116 colon 8.69% | HCC-2998 colon -22.2%
inactive: SR leukemia 29.7% | RPMI-8226 leukemia 96.4% | OVCAR-8 ovarian 22.3% | OVCAR-5 ovarian 16.9% | SK-OV-3 ovarian 15.3% | IGROV1 ovarian 33.9% | OVCAR-3 ovarian 63.2% | HS 578T breast 82.2% | NCI/ADR-RES ovarian 75.3% | BT-549 breast 90.2% | MDA-MB-435 melanoma 20.7% | SW-620 colon 31% | KM12 colon 21.2%

CCCC(O)Cn1ncc(C(=O)OCC)c1NC(=O)NCc1cccc(C(F)(F)F)c1 (stereo unspecified)
inactive: SR leukemia 76.1% | RPMI-8226 leukemia 47.9% | OVCAR-8 ovarian 102% | OVCAR-5 ovarian 107% | OVCAR-4 ovarian 104% | SK-OV-3 ovarian 84.8% | IGROV1 ovarian 83.8% | OVCAR-3 ovarian 100% | HS 578T breast 107% | NCI/ADR-RES ovarian 86.4% | T-47D breast 73.2% | BT-549 breast 77.8% | MDA-MB-435 melanoma 103% | SW-620 colon 106% | MCF7 breast 97.6% | HCT-116 colon 61.4% | HCC-2998 colon 85.3% | KM12 colon 103%

CC1(C)CC[C@]23CC[C@]4(C)[C@H](CC[C@@H]5[C@@]6(C)CCNCC(C)(C)[C@@H]6CC[C@]54C)[C@H]2[C@H]1OC3
active: SR leukemia 4.33%
inactive: RPMI-8226 leukemia 29.7% | OVCAR-8 ovarian 97.4% | OVCAR-5 ovarian 106% | OVCAR-4 ovarian 99.8% | SK-OV-3 ovarian 96.5% | IGROV1 ovarian 107% | OVCAR-3 ovarian 98.5% | HS 578T breast 104% | NCI/ADR-RES ovarian 104% | T-47D breast 77.8% | BT-549 breast 94.2% | MDA-MB-435 melanoma 86.5% | SW-620 colon 49.9% | MCF7 breast 91.5% | HCT-116 colon 55% | HCC-2998 colon 28.6% | KM12 colon 81.4%

CCN1C2CCC1/C(=C\c1ccccc1)C(=O)/C2=C/c1ccccc1
inactive: SR leukemia 27.3% | RPMI-8226 leukemia 38.2% | OVCAR-8 ovarian 22.5% | OVCAR-5 ovarian 88.3% | OVCAR-4 ovarian 46.1% | SK-OV-3 ovarian 78.5% | IGROV1 ovarian 49.9% | OVCAR-3 ovarian 13% | HS 578T breast 71.4% | NCI/ADR-RES ovarian 15.1% | T-47D breast 56.9% | BT-549 breast 48.6% | MDA-MB-435 melanoma 30.7% | SW-620 colon 42.4% | MCF7 breast 25.2% | HCT-116 colon 15.6% | HCC-2998 colon 80.1% | KM12 colon 20.6%

CNCCCNc1nc2ccccc2c2c(=O)c3cc(Cl)ccc3sc12
inactive: OVCAR-8 ovarian 24.5% | OVCAR-5 ovarian 47.1% | OVCAR-4 ovarian 63.6% | SK-OV-3 ovarian 84.4% | IGROV1 ovarian 33.2% | HS 578T breast 59.9% | NCI/ADR-RES ovarian 44.3% | T-47D breast 48.5% | BT-549 breast 92.4%
active: SR leukemia -39.9% | RPMI-8226 leukemia -25.3% | OVCAR-3 ovarian 9.78% | MDA-MB-435 melanoma -18.5% | SW-620 colon -87% | MCF7 breast -77.3% | HCT-116 colon -92.1% | HCC-2998 colon -89.8% | KM12 colon -24.6%

CS(=O)(=O)Nc1cc(-c2ccc3ncnc(Nc4ccc(OCc5ccccn5)c(Cl)c4)c3c2)cnc1Cl
inactive: OVCAR-8 ovarian 14.4% | OVCAR-5 ovarian 12.5% | OVCAR-4 ovarian 20.9% | NCI/ADR-RES ovarian 77.7%
active: SR leukemia -5.01% | RPMI-8226 leukemia -50.3% | SK-OV-3 ovarian -27.1% | IGROV1 ovarian -30.6% | OVCAR-3 ovarian -19% | HS 578T breast -19.7% | T-47D breast -25.3% | BT-549 breast -3.21% | MDA-MB-435 melanoma 7.34% | SW-620 colon 5.12% | MCF7 breast 4.74% | HCT-116 colon 9.28% | HCC-2998 colon 3.04% | KM12 colon -5.09%
